# Laboratory results reported in PubChem BioAssay.
# Active and inactive are the calls of the source. Unless noted, the rule behind the calls is not given here.
# Experiments:
# [1] = test system: XIP peptide (Xip251-270) binding; assay: XIP fragment 251-270 binding compounds – biochemical, small-molecule microarray, fluorescence 635/667 nm, 0.1 µg/mL protein, primary screen (AID 1182); details: fluorescent protein binding, 635 nm, higher = more signal, called active from +8 up or from −8 down
# XIP peptide (Xip251-270) = assay: compounds binding XIP fragment 251-270 – biochemical, small-molecule microarray, fluorescence 635/667 nm, 0.5 µg/mL protein, primary screen (AID 1183); details: fluorescence 635 nm, higher = more signal
# [2] = blood-stage malaria parasite viability loss – strain 3D7, DAPI fluorescence, 100 nL, primary screen (AID 1184);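 note: parasites grown inside human red blood cells in medium with human serum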; details: P. falciparum 3D7 growth, 3 d, higher = more signal
# [3] = target: Homeobox protein Hox-A13 (Mus musculus) (UniProt Q62424); assay: disruptors of Hoxa13 oligonucleotide interaction – biochemical, fluorescence polarization, labeled oligonucleotide, primary screen (AID 1185); details: Hoxa13:DNA binding, 15 min, higher = more signal, called active from +8 up or from −8 down
# Homeobox protein Hox-A13 (Mus musculus), sequence (Q62424 whole entry, looked up): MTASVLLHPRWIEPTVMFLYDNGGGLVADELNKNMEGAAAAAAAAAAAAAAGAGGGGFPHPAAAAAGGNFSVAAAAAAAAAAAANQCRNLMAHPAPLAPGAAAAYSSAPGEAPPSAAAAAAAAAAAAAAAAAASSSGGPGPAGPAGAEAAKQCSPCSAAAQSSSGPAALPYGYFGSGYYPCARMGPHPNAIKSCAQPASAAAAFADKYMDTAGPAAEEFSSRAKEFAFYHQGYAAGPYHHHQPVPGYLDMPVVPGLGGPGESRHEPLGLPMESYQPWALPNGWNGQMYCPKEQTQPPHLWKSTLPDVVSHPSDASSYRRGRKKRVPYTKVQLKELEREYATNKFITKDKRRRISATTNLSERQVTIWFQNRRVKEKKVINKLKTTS
# [4] = blockers of DNA damage checkpoint Chk1 activation – imaging, HeLa, hydroxyurea, phospho-Chk1 antibody, percent positive cells, primary screen (AID 1186); details: hydroxyurea-induced phospho-Chk1 immunofluorescence imaging, higher = more signal
# [5] = blockers of DNA damage checkpoint Chk1 activation – imaging, HeLa, hydroxyurea, phospho-Chk1 nuclear intensity, primary screen (AID 1187); details: hydroxyurea-induced phospho-Chk1 immunofluorescence imaging, higher = more signal
Compound,composite z-score [1],composite z-score (XIP peptide (Xip251-270)),z-score [2],z-score [3],z-score [4],z-score [5]
C#C[C@H]1Oc2ccccc2S(=O)(=O)N2CCC[C@@H]12,-0.267 (inactive),-0.286,0.562,-1.15 (inactive),0.528 (inactive),0.526 (inactive)
O=C(CS)NCCCCCCNC(=O)[C@H]1C[C@H]2C(=O)N3CCC[C@H]3C(=O)N2[C@H]1c1ccc(O)cc1,0.573 (inactive),0.646,-0.38,-2.8 (inactive),-0.508 (inactive),-0.19 (inactive)
O=C(NCC(O)CO)[C@@]1(Cc2ccccc2)N=C(c2ccc(OCCCO)cc2)O[C@H]1c1ccccc1 (stereo partly specified),0.502 (inactive),0.801,-1.22,-4 (inactive),-0.607 (inactive),-0.29 (inactive)
COc1ccc(C(=O)Nc2cccc(CN3C(=O)[C@@]4(O[C@@H](CCn5cc([C@H](O)c6ccccc6)nn5)[C@H]([Si](C)(C)c5ccc(OC)cc5)[C@H]4C)c4ccccc43)c2)cc1,0.0252 (inactive),0.575,-2.31,0.472 (inactive),-0.694 (inactive),-1.14 (inactive)
COC(=O)[C@@]1(Cc2ccccc2)[C@H]2c3cc(C(=O)N(C)C)n(Cc4cc(F)c(F)c(F)c4)c3C[C@H]2CN1C(=O)c1ccccc1,-0.218 (inactive),0.0006,-1.52,-4 (inactive),-0.217 (inactive),-0.227 (inactive)
C=CC[C@@]1(C(=O)NCc2ccccc2)N=C(c2ccc(OCCCO)cc2)O[C@@H]1c1ccccc1CN=[N+]=[N-],-0.0368 (inactive),0.496,-2.28,-10.5 (active),0.168 (inactive),0.43 (inactive)
COc1ccccc1CN1C(=O)c2ccccc2[C@](Cc2ccccc2I)(C(=O)NC2CC2)[C@@H]1c1ccc(CO)cc1,-0.259 (inactive),0.823,-2.22,-4.79 (inactive),-0.145 (inactive),0.548 (inactive)
C=CCNC(=O)[C@@H]1[C@H]2C(=O)O[C@H](c3ccccc3)[C@H](c3ccccc3)N2[C@H](c2ccccc2OCCO)[C@@]12C(=O)N(C(=O)OCCOC)c1ccc(C#CCC(C(=O)OC)C(=O)OC)cc12,2.28 (inactive),0.878,-2.14,-0.757 (inactive),0.071 (inactive),0.361 (inactive)
COCCCNC(=O)[C@@]1(Sc2ccc(C)cc2)CC(=O)N(Cc2ccccc2)[C@@H]1c1ccc(CO)cc1,-0.496 (inactive),0.841,-0.471,-2.81 (inactive),-0.24 (inactive),-0.283 (inactive)
CS(=O)(=O)CCOC(=O)C1=CC(c2ccc(CO)cc2)=CC(c2cccs2)N(Cc2cccc(OC(F)(F)F)c2)C=C1C(=O)OCCS(C)(=O)=O (stereo unspecified),0.276 (inactive),0.514,-2.5,-4.18 (inactive),0.552 (inactive),0.377 (inactive)
[N-]=[N+]=Nc1ccccc1[C@@H]1OC(c2ccc(OCCCO)cc2)=N[C@]1(CCS(=O)(=O)c1ccccc1)C(=O)N1CCCCC1,1.32 (inactive),0.574,-2.23,-2.67 (inactive),0.0919 (inactive),-0.121 (inactive)
COCCOC(=O)N1C(=O)[C@@]2(c3cc(C#Cc4ccc(OC)cc4)ccc31)[C@H](C(N)=O)[C@H]1C(=O)O[C@H](c3ccccc3)[C@H](c3ccccc3)N1[C@@H]2c1ccc(O)cc1,-0.0197 (inactive),0.0645,-1.69,2.03 (inactive),-0.0863 (inactive),0.243 (inactive)
CCCCN1CC=CC23O[C@@H]4C=CCCOC(=O)C4[C@H]2C(=O)N(CCCO)[C@@H]3C1=O (stereo partly specified),-0.687 (inactive),-0.624,-1.74,-3.72 (inactive),-0.0781 (inactive),-0.559 (inactive)
CN1C(=O)C2C=CC(C(O)C(c3ccccc3)c3ccccc3)N(Nc3ccccc3)C2C1=O (stereo unspecified),0.0848 (inactive),0.68,0.608,-4.01 (inactive),0.535 (inactive),-0.0171 (inactive)
Cc1ccc(S(=O)(=O)N2CC(C(=O)O)=CCC2c2ccccc2)cc1 (stereo unspecified),0.624 (inactive),0.268,-0.863,-2.63 (inactive),-0.557 (inactive),-0.655 (inactive)
CCCC[C@H]1OB(O)C[C@H]2C1=C(C)Cn1c(=O)n(-c3ccccc3)c(=O)n12,-0.0734 (inactive),0.116,-2.15,-0.581 (inactive),-0.705 (inactive),-0.679 (inactive)

Compound,composite z-score [1],composite z-score (XIP peptide (Xip251-270)),z-score [2],z-score [3],z-score [4],z-score [5]
CCN(CC)c1ccc(N2CC=CC34O[C@@H]5C=CCOC(=O)[C@@H]5[C@H]3C(=O)N(CCCCCO)[C@@H]4C2=O)cc1 (stereo partly specified),0.614 (inactive),-0.982,-0.232,-5.05 (inactive),-0.23 (inactive),-0.33 (inactive)
[N-]=[N+]=NCc1ccccc1C[C@@]1(C(=O)NCc2ccccc2)N=C(c2ccc(OCCCO)cc2)O[C@@H]1c1ccccc1CN=[N+]=[N-],0.804 (inactive),0.735,-2.59,3.34 (inactive),-0.174 (inactive),-0.332 (inactive)
CN(C)CCCCNC(=O)[C@@H]1C[C@@H]2C(=O)N[C@@H](CCCCN)C(=O)N2[C@@H]1c1cccc(OCCO)c1,0.388 (inactive),0.566,-0.114,-3.47 (inactive),-0.833 (inactive),-0.838 (inactive)
CC(C)C(O)C1C=CC2C(=O)N(C)C(=O)C2N1N1CCCCC1 (stereo unspecified),-0.335 (inactive),0.855,0.998,-4.51 (inactive),0.604 (inactive),0.171 (inactive)
CN(C)CCCC[C@@H]1NC(=O)[C@@H]2C[C@H](C(=O)NCCCCCN)[C@H](c3ccc(O)cc3)N2C1=O,0.633 (inactive),0.433,0.336,-1.21 (inactive),-0.538 (inactive),-0.472 (inactive)
C[N+](C)(C)CCCC[C@@H]1NC(=O)[C@@H]2C[C@H](C(=O)NCCCCCCNC(=O)CS)[C@H](c3cccc(OCCO)c3)N2C1=O,0.339 (inactive),0.623,-0.198,-3.62 (inactive),-0.38 (inactive),-0.386 (inactive)
COc1ccc(CCNC(=O)[C@@]2(C)c3ccccc3C(=O)N(Cc3ccccc3)[C@H]2c2ccc(CO)cc2)cc1,1.12 (inactive),0.859,-1.93,-4.95 (inactive),-0.281 (inactive),-0.173 (inactive)
CN1C(=O)C2C=CC(C(O)C(C)(C)C)N(Nc3ccccc3)C2C1=O (stereo unspecified),0.127 (inactive),0.403,0.987,-0.565 (inactive),-0.415 (inactive),-0.815 (inactive)
CC(C)CNC(=O)[C@@]1(C)c2ccccc2C(=O)N(C(C)C)[C@H]1c1ccc(CO)cc1,-0.776 (inactive),-0.692,1.22,-1.35 (inactive),0.221 (inactive),-0.0172 (inactive)
COCCCNC(=O)[C@@]1(C)c2ccccc2C(=O)N(Cc2ccccc2)[C@H]1c1ccc(CO)cc1,0.132 (inactive),0.947,-1.35,-1.86 (inactive),-0.258 (inactive),-0.432 (inactive)
COCCCNC(=O)[C@@]1(Cc2ccccc2I)c2ccccc2C(=O)N(Cc2ccccc2)[C@H]1c1ccc(CO)cc1,0.433 (inactive),0.736,-1.04,-4.39 (inactive),-0.0143 (inactive),0.371 (inactive)
C=CCOC(=O)[C@@H]1[C@H]2C(=O)O[C@H](c3ccccc3)[C@H](c3ccccc3)N2[C@H](c2ccc(OCCOC(=O)[C@H]3C[C@H]4C(=O)N[C@@H](CCCC[N+](C)(C)C)C(=O)N4[C@H]3c3cccc(OCCO)c3)cc2)[C@@]12C(=O)Nc1ccc(I)cc12,1.31 (inactive),0.646,-1.82,1.38 (inactive),-0.118 (inactive),-0.176 (inactive)
COC(=O)[C@@]1(Cc2ccc(OC)cc2)[C@H]2c3cc(C(=O)N4CCCC4)n(CCc4ccccn4)c3C[C@H]2CN1C(=O)c1ccccc1,0.679 (inactive),0.864,-1.77,-5.3 (inactive),-0.235 (inactive),-0.224 (inactive)
O=C1O[C@H](c2ccccc2)[C@H](c2ccccc2)N2[C@H]1[C@@H](C(=O)NC[C@H](O)c1ccccc1)[C@]1(C(=O)Nc3ccc(C#CC4(O)CCCCCC4)cc31)[C@H]2c1ccccc1OCCO,-0.34 (inactive),0.814,-2.04,-2.77 (inactive),-0.0899 (inactive),-0.0113 (inactive)
COC(=O)[C@@]1(Cc2ccc(F)cc2)[C@H]2c3cc(C(=O)N4CCCC4)n(Cc4ccc(Cl)c(C(F)(F)F)c4)c3C[C@H]2CN1C(=O)c1ccccc1,0.15 (inactive),0.625,-1.45,-2.22 (inactive),0.612 (inactive),-0.126 (inactive)
